RAD54 branch – inhibitors of human RAD54 branch migration; AID 602329; 360,000 compounds, 0.14% hits; inhibition, % at 10.4 µM; RAD54 Holliday junction branch migration, FAM/BHQ fluorescence;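 active means mean normalized replicate activity at least 40 and at least half of replicates scoring 40 or more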;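 further: 0% = median of neutral control wells and 100% = median of positive control wells; inhibitors cause a drop in the FAM fluorescence signal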
Target sequence (Q92698 whole entry, looked up): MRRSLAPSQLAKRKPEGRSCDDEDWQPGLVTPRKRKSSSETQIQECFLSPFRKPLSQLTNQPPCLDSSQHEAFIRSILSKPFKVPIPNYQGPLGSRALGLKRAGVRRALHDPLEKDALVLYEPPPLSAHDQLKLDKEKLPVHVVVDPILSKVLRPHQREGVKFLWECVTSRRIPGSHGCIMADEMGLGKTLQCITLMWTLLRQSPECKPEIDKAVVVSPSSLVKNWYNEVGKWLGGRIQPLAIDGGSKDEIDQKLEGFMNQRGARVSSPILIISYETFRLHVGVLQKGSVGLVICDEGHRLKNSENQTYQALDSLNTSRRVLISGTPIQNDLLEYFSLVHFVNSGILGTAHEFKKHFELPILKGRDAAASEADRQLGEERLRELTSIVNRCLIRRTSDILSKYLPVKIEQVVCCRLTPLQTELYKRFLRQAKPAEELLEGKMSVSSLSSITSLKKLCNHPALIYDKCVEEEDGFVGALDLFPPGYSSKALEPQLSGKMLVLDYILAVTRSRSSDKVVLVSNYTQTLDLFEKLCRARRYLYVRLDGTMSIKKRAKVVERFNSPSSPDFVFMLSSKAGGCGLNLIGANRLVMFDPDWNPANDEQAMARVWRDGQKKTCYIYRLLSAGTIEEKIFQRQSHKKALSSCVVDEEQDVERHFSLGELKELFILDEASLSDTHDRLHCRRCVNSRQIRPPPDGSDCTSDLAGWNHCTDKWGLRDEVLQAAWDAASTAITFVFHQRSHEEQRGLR
RAD52 inh – blocks human RAD52 DNA annealing. recombinant RAD52 DNA annealing, FRET fluorescence. inhibition, % at 18.7 µM. 360,000 compounds, 0.46% hits. AID 651710;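 active means every replicate showing at least 50% inhibition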
PGC1a acetyl inh – modulators of PGC1a acetylation; inhibition, % at 15.6 µM; 350,000 compounds, 0.17% hits; U2OS PGC1a acetylation, AlphaScreen anti-acetyl-lysine; with virally co-expressed GCN5 acetyltransferase; AID 651687;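 active means every replicate shows inhibition of at least 40%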;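 further: 0% = neutral control wells and 100% = positive control wells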
AF4-AF9 inh – MLL-AF4/AF9 protein interaction inhibition. 350,000 compounds, 0.47% hits. P42568. inhibition, % at 10 µM. AlphaScreen, biotin-AF4 peptide binding to FLAG-AF9. AID 651704;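 active means every replicate reaching a set inhibition limit, whatever the replicate mean, cut at about 25% in these data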;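 further: 0% = plate neutral control median and 100% = total signal loss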
GSIS activator – primary screen for activators of insulin secretion dependent on glucose, INS-1E cells, GLuc reporter luminescence | INS-1E GLuc reporter insulin secretion, 2-3 h | activation, % at 16.6 µM | 370,000 compounds, 0.61% hits | AID 743287;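 active means lowest replicate activation of at least 40%, so every replicate reaches that level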;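 further: 0% = median of neutral control wells and 100% = median of IBMX positive control wells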
ERAP1 HTS inh – ERAP1 (human) enzyme inhibition; AID 652197; inhibition, % at 10.7 µM; 340,000 compounds, 0.15% hits; Q9NZ08; recombinant ERAP1, Leu-AMC fluorescence, 60 min;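 active means mean replicate inhibition of at least 30%, or all replicates individually reaching that 30% level; inactive means mean below 30% and not every replicate reaching it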;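 further: 0% = neutral control wells and 100% = L-leucinethiol positive control wells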
* marks the source's active call; other numbers are inactive results; / = no result shown; ! = a repeat was not active. A selection: hits, their analogues and other compounds. The true share with any hit is near 1.4%.

SMILES	RAD54 branch	RAD52 inh	PGC1a acetyl inh	AF4-AF9 inh	GSIS activator	ERAP1 HTS inh
CN(C)CC(=O)N1CCCCN2[C@H](CO)[C@H](c3ccc(/C=C/c4ccccc4)cc3)[C@H]2C1	37.8	61.6*	-37.9	3.5	21.3	-0.8
COc1ccccc1C(=O)Nc1c2c(nn1-c1ccc(Cl)cc1)CS(=O)(=O)C2	-0.9	-10.3	/	0.4	2.3	-1.9
CCOCCCNC(=S)Nc1ccc2nc(N3CCOCC3)cc(C)c2c1	5.7	6.9	4.3	2.8	5.8	-4.4
CCCNC(=O)N1CC(=O)N2[C@H](C1)[C@@H](c1ccc(-c3ccccc3)cc1)[C@@H]2CO	/	/	/	/	17.0	/
CCN(Cc1ccccc1)S(=O)(=O)c1ccc(C(=O)Nc2nnc(C)o2)cc1	14.5	-6.5	/	0.1	53.8*	-1.3
CCN(c1ccccc1)c1ncnc2c1cnn2-c1ccccc1	2.7	-5.6	13.7	28.3*	3.1	-2.1
Cc1ccc2sc(-c3ccc(NC(=O)c4cc(-n5cnnc5)ccc4Cl)cc3)nc2c1	3.2	/	6.8	/	119.2*	/
COc1cc(CN2CC3(CCN(C)CC3)c3c([nH]c4cc(OC)ccc34)[C@@H]2CO)cc(OC)c1	/	/	/	/	-0.5	/
COCC#Cc1ccc2c(c1)O[C@H](CN(C)C(=O)NC(C)C)[C@@H](C)CN([C@H](C)CO)S2(=O)=O	-12.2	5.6	-7.2	0.1	8.1	2.5
COCCOc1ccc(C(F)(F)F)cc1NC(=O)c1ccccc1F	/	/	/	/	50.3*	/
COc1ccc(C(=O)c2cnc[nH]2)cc1OC	-1.2	-10.7	1.3	-10.6	69.8*	0.5
O=[N+]([O-])c1cc(CN2CCN(c3cccc(C(F)(F)F)c3)CC2)c2cccnc2c1O	/	-15.1	/	35.6*	-14.9	0.7
CC[C@H](C)[C@@H]1OC(=O)[C@@H](C)[C@@H](CC)NC(=O)[C@H](C)N(C)C(=O)C(C)(C)C(=O)C(C)NC(=O)[C@H](Cc2ccccc2)N(C)C(=O)[C@H](C(C)C)N(C)C(=O)CNC(=O)[C@H](CC(C)C)N(C)C(=O)CNC1=O (stereo partly drawn)	-11.5	/	76.1*	/	/	/
COc1ccc2c3c(n(C)c2c1)[C@@H](CO)N(Cc1cccc(Cl)c1)CC31CN(C(=O)C2CC2)C1	/	9.4	-4.9	2.8	-18.4	-0.5
Oc1ccc(Cc2ccccc2)c2cccnc12	11.2	-26.0	30.1	56.8*	-2.7	-1.0
CCCn1c(-c2ccccc2)cc(SC)c(C#N)c1=O	/	-11.2	92.8*	0.4	8.9	-5.3
Cn1c(=O)c2nc(NCc3ccccc3)cnc2n(C)c1=O	-4.2	-83.1	9.0	-41.0	5.1	-12.6
CO[C@H]1CN(C)C(=O)c2ccc(NS(=O)(=O)c3cn(C)cn3)cc2OC[C@H](C)N(CCC(F)(F)F)C[C@H]1C	-3.7	10.4	-6.4	-12.0	8.5	3.7
COc1ccc2c3c(n(C)c2c1)[C@@H](CO)N(CC1CCOCC1)CC31CN(C(=O)c2cccc(F)c2)C1	/	/	/	/	0.9	/
O=C1CSC(c2ccccc2)N1c1ccc(F)cc1F (stereo not drawn)	-5.0	0.3	-16.8	-0.1	47.8*	4.6
CC(C)c1nnc2c(N(C)S(=O)(=O)c3ccccc3)nc3ccccc3n12	-1.0	-9.1	-10.5	-4.2	15.4	0.4
CN(c1ccccc1)c1nc(N)c(C#N)c(CC#N)c1C#N	10.8	/	/	/	66.2*	/
COc1ccc(/C=C/C(=O)OCC(=O)c2ccc3c(c2)NC(=O)CO3)cc1	6.6	-14.9	-9.9	-3.4	3.6	/
Cc1ccc(NC(=O)c2ccccc2)cc1	-12.3	/	-6.1	/	20.6	/
CO[C@H]1CN(C)C(=O)c2cc(NC(C)=O)ccc2OC[C@@H](C)N(CC2CCCCC2)C[C@H]1C	8.4	/	-15.9	/	13.9	/
SMILES	RAD54 branch	RAD52 inh	PGC1a acetyl inh	AF4-AF9 inh	GSIS activator	ERAP1 HTS inh
O=C(c1ccco1)N(Cc1ccc(Cl)cc1)C1CCS(=O)(=O)C1 (stereo not drawn)	2.9	-6.5	-1.6	1.1	41.7*	-3.5
CC(=O)N1CCN(C(C)=O)c2ccccc21	2.8	4.4	/	36.3*	20.2	-3.2
COc1ccc(NC(=O)N2CCC3(CC2)CN(CC2CC2)[C@H](CO)c2c3c3ccc(OC)cc3n2C)cc1	/	/	0.7	-0.5	6.7	/
COCC(=O)Nc1ccc2c(c1)C(=O)N(C)C[C@H](OC)[C@H](C)CN[C@@H](C)CO2	-23.0	/	10.2	/	3.2	/
O=C1C(NS(=O)(=O)c2ccccc2)=C(N2CCN(c3ccc(F)cc3)CC2)C(=O)c2ccccc21	-4.9	-5.2	-3.2	64.3*	26.7	-0.5
CC(=O)c1ccc(N2CCN(C(=S)Nc3ccc(Oc4ccccc4)cc3)CC2)cc1	/	-20.8	-22.5	-2.6	-2.5	-3.8
CC(=O)N1[C@H](CO)[C@@H](c2ccccc2)C12CN(C(=O)c1ccccn1)C2	/	-9.9	4.0	-13.8	7.8	-0.9
O=C1CCc2cc(S(=O)(=O)N3CCN(c4ccc(F)cc4)CC3)cc3c2N1CC3	/	-6.3	-9.1	-9.0	47.3*	-1.4
O=C1c2ccccc2NC(c2cccc(O)c2)N1NS(=O)(=O)c1ccccc1 (stereo not drawn)	-2.0	-14.5	0.0	-4.1	1.6	38.4*
C[C@H](CO)N1C[C@H](C)[C@@H](CN(C)C(=O)C2CCCCC2)OCCCC[C@H](C)Oc2ccc(NS(=O)(=O)c3cn(C)cn3)cc2C1=O	2.6	12.1	0.5	0.0	13.0	-0.3
CC(C)C#Cc1ccc2c(c1)O[C@H](CN(C)C(=O)C1CCC1)[C@@H](C)CN([C@H](C)CO)S2(=O)=O	/	/	/	/	-15.9	/
CC(O)C(NS(=O)(=O)c1ccc(Cl)cc1)C(=O)OCC(=O)c1ccc2c(c1)NC(=O)CO2 (stereo not drawn)	13.3	-8.5	0.6	1.0	13.9	-7.8
C[C@@H]1CN([C@@H](C)CO)C(=O)Cc2cc(N(C)C)ccc2O[C@H]1CN(C)C(=O)Nc1ccc2c(c1)OCO2	3.3	2.6	-13.9	0.2	11.1	0.7
CC=Cc1ccc2n(c1=O)C[C@@H]1[C@@H](CO)[C@H](C(=O)NCC(F)(F)F)[C@H]2N1C(=O)C1CCCC1 (mixture of isomers)	/	-8.2	9.1	-1.0	-2.2	-0.1
O=C(NCC[C@@H]1CC[C@@H](NC(=O)c2cccnc2)[C@H](CO)O1)Nc1ccc(C(F)(F)F)cc1	11.7	46.6	-3.7	25.9*	-1.4	-2.4
COc1ccc2cc3cc(C(=O)NCCCN4CCOCC4)oc3nc2c1	59.9*	/	-2.6	/	/	/
COc1ccc(NC(=O)NC[C@H]2CC[C@H]3[C@H](CN3Cc3ccccc3C(=O)O)O2)cc1	/	54.4*	/	16.3	/	3.3
N#Cc1ccc(-c2ccc(C3[C@@H]4CN(C(=O)Nc5ccc(C(F)(F)F)cc5)C[C@H]3N4)cc2)cc1 (stereo partly drawn)	/	79.9*!	-4.6	11.4	49.3	0.5
CC[C@H](C)[C@H](NC(N)=O)C(=O)Nc1ccc(C)cc1	/	5.1	/	3.8	2.5	3.2
Cn1c(=O)c(=O)n(C)c2cc(S(=O)(=O)N3CCN(c4ccc(F)cc4)CC3)ccc21	-0.5	/	/	/	50.9*	/
CO[C@H]1CN(C)C(=O)c2ccc(NC(=O)C3CCOCC3)cc2OC[C@H](C)N(Cc2nccs2)C[C@H]1C	-10.1	9.1	4.1	0.6	8.3	-1.1
Nc1nc2n(n1)C(c1cccc(Cl)c1)CC(c1ccc(F)cc1)N2 (stereo not drawn)	2.8	-1.2	-8.4	-0.5	48.5*	-1.6

High-throughput results from PubChem BioAssay.
